The source made the active and inactive calls. How the source made its calls: active means hit-call score of the fitted dose curve at least 0.9, where 1 is the maximum; inactive means score below 0.9.
Columns and labels:
Conditions in all cases: mRNA level, 48 h; actives raise or lower the signal
[1] = read-out: Glutamate-cysteine ligase regulatory (GCLM), GCLM (gene 2730); assay: LTEA_HepaRG_GCLM: Life Technologies and Expression Analysis (LTEA) Assay for Glutamate-cysteine ligase regulatory (GCLM) using HepaRG (AID 2283500)
In short: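 HepaRG, 48 h dosing, 100 uM top, half-log x8, 0.5% DMSO vehicle. Readout: GCLM mRNA by TaqMan qRT-PCR, housekeeping-normalized (ACTB/GAPDH/POLR2A). Curves fit bidirectionally vs DMSO baseline.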

[2] = read-out: Heat shock 70 kDa protein 1 (HSPA1A), gene 3303; assay: LTEA_HepaRG_HSPA1A: Life Technologies and Expression Analysis (LTEA) Assay for Heat shock 70 kDa protein 1 (HSPA1A) using HepaRG (AID 2283502)
In short: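 HepaRG, 48 h exposure, 8-pt half-log CRC from 100 uM in 0.5% DMSO, duplicates. Readout: TaqMan qRT-PCR of HSPA1A mRNA, housekeeping-normalized (ACTB/GAPDH/POLR2A). Bidirectional fit vs 0.5% DMSO baseline.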

[3] = read-out: 3-Hydroxy-3-Methylglutaryl-CoA Synthase 2 (HMGCS2), HMGCS2 (gene 3158); assay: LTEA_HepaRG_HMGCS2: Life Technologies and Expression Analysis (LTEA) Assay for 3-Hydroxy-3-Methylglutaryl-CoA Synthase 2 (HMGCS2) using HepaRG (AID 2283504)
In short: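 Readout is HMGCS2 transcript by qRT-PCR, housekeeping-normalised (ACTB/GAPDH/POLR2A) and fitted bidirectionally against 0.5% DMSO. Differentiated HepaRG cells received chemicals 48 h, duplicate wells, eight half-log concentrations topping at 100 uM.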

HGF (gene 3082) = assay: LTEA_HepaRG_HGF: Life Technologies and Expression Analysis (LTEA) Assay for Hepatocyte Growth Facto (HGF) using HepaRG (AID 2283505)
In short: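 HGF transcript was quantified by TaqMan qRT-PCR against three housekeeping genes after 48 h treatment of HepaRG cells. Exposure ran in duplicate over eight half-log steps topping at 100 uM in 0.5% DMSO vehicle.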

[4] = read-out: Insulin Like Growth Factor 1 (IGF1), IGF1 (gene 3479); assay: LTEA_HepaRG_IGF1: Life Technologies and Expression Analysis (LTEA) Assay for Insulin Like Growth Factor 1 (IGF1) using HepaRG (AID 2283506)
In short: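 qRT-PCR readout of IGF1 mRNA, normalized to three housekeeping genes, after 48 h chemical exposure of HepaRG cells. Concentrations: 8-point half-log series, top 100 uM, 0.5% DMSO vehicle. Gain or loss fitted against DMSO baseline.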

[5] = read-out: Intercellular Adhesion Molecule 1 (ICAM1), ICAM1 (gene 3383); assay: LTEA_HepaRG_ICAM1: Life Technologies and Expression Analysis (LTEA) Assay for Intercellular Adhesion Molecule 1 (ICAM1) using HepaRG (AID 2283507)
In short: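 ICAM1 transcript levels measured by qRT-PCR, normalized to three housekeeping genes (ACTB, GAPDH, POLR2A), after 48 h chemical exposure of HepaRG cells. Duplicate eight-point half-log series from 100 uM in 0.5% DMSO; gain or loss fitted against vehicle.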

[6] = read-out: Interleukin 6 (IL6), IL6 (gene 3569); assay: LTEA_HepaRG_IL6: Life Technologies and Expression Analysis (LTEA) Assay for Interleukin 6 (IL6) using HepaRG (AID 2283509)
In short: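 qRT-PCR read-out of IL6 transcript, normalized to three housekeeping genes, after 48 h chemical exposure of HepaRG cells; 8-point half-log series, top 100 uM, 0.5% DMSO vehicle. Bidirectional curve fitting against DMSO baseline.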

[7] = read-out: Interleukin 6 Receptor (IL6R), IL6R (gene 3570); assay: LTEA_HepaRG_IL6R: Life Technologies and Expression Analysis (LTEA) Assay for Interleukin 6 Receptor (IL6R) using HepaRG (AID 2283510);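 on AC50: differentiated human HepaRG liver cells in serum-free induction medium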
In short: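 HepaRG, 48 h exposure, 8-pt half-log series, top 100 uM, 0.5% DMSO vehicle, duplicates. Read-out: TaqMan qRT-PCR of IL6R transcript, housekeeping-gene normalized. Gain or loss fitted relative to DMSO baseline.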

[8] = read-out: Potassium channel subfamily K member 1 (KCNK1), KCNK1 (gene 3775); assay: LTEA_HepaRG_KCNK1: Life Technologies and Expression Analysis (LTEA) Assay for Potassium channel subfamily K member 1 (KCNK1) using HepaRG (AID 2283511)
In short: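 HepaRG, 48 h exposure, 8-pt half-log series top 100 uM, 0.5% DMSO vehicle, duplicates. Readout: KCNK1 transcript by qRT-PCR (Fluidigm array), housekeeping-normalized; bidirectional curve fit relative to DMSO baseline.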

[9] = read-out: JUN Transcription Factor, JUN (gene 3725); assay: LTEA_HepaRG_JUN: Life Technologies and Expression Analysis (LTEA) Assay for JUN Transcription Factor using HepaRG (AID 2283513)
In short: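 HepaRG, 48 h exposure, 8-pt half-log series top 100 uM, 0.5% DMSO, duplicate. JUN mRNA by qRT-PCR (Fluidigm), housekeeping-normalized (ACTB/GAPDH/POLR2A); bidirectional curve fit vs DMSO baseline.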

[10] = read-out: Lipase C (LIPC), LIPC (gene 3990); assay: LTEA_HepaRG_LIPC: Life Technologies and Expression Analysis (LTEA) Assay for Lipase C (LIPC) using HepaRG (AID 2283514)
In short: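 HepaRG, 48 h exposure, 8-pt half-log series from 100 uM in 0.5% DMSO, duplicates. Readout: LIPC mRNA by Fluidigm qRT-PCR, housekeeping-normalized (ACTB/GAPDH/POLR2A). Gain or loss fitted bidirectionally against DMSO baseline.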

[11] = read-out: MicroRNA 122 (MIR122), gene 406906; assay: LTEA_HepaRG_MIR122: Life Technologies and Expression Analysis (LTEA) Assay for MicroRNA 122 (MIR122) using HepaRG (AID 2283516); further: the transcript read is the microRNA miR-122
In short: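 qRT-PCR read-out (TaqMan, Fluidigm array), normalized to three housekeeping genes; HepaRG cells dosed 48 h at 8 concentrations up to 100 uM in 0.5% DMSO, duplicate; gain or loss fitted against DMSO baseline.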

[12] = read-out: matrix metalloproteinase-10 (MMP10), MMP10 (gene 4319); assay: LTEA_HepaRG_MMP10: Life Technologies and Expression Analysis (LTEA) Assay for matrix metalloproteinase-10 (MMP10) using HepaRG (AID 2283517)
In short: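 Transcript levels come from Fluidigm qRT-PCR normalized to three housekeeping genes, with curves fitted bidirectionally against 0.5% DMSO. Human HepaRG cells were dosed for 48 hours at concentrations up to 100 uM.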

MYC, MYC (gene 4609) = assay: LTEA_HepaRG_MYC: Life Technologies and Expression Analysis (LTEA) Assay for MYC using HepaRG (AID 2283518)
In short: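 MYC transcript changes, up or down relative to 0.5% DMSO, from TaqMan qRT-PCR normalized to three housekeeping genes. Human HepaRG cultures received chemicals for 48 h at eight half-log concentrations up to 100 uM, in duplicate.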

[13] = read-out: matrix metalloproteinase-3 (MMP3), MMP3 (gene 4314); assay: LTEA_HepaRG_MMP3: Life Technologies and Expression Analysis (LTEA) Assay for matrix metalloproteinase-3 (MMP3) using HepaRG (AID 2283519)
In short: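 qRT-PCR read-out of MMP3 mRNA (normalised to three housekeeping genes) in HepaRG liver cells after 48 h chemical exposure; 8-point half-log series, top 100 uM, 0.5% DMSO vehicle. Bidirectional curve fitting against DMSO baseline.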

[14] = read-out: Insulin-like growth factor-binding protein 1 (IGFBP1), IGFBP1 (gene 3484); assay: LTEA_HepaRG_IGFBP1: Life Technologies and Expression Analysis (LTEA) Assay for Insulin-like growth factor-binding protein 1 (IGFBP1) using HepaRG (AID 2283508)
In short: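 Read-out is qRT-PCR transcript level normalized to three housekeeping genes, fitted in both directions against 0.5% DMSO. Differentiated HepaRG cells received eight half-log concentrations (top 100 uM) in duplicate for 48 h in serum-free induction medium.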

[15] = read-out: Lipoprotein lipase (LPL), LPL (gene 4023); assay: LTEA_HepaRG_LPL: Life Technologies and Expression Analysis (LTEA) Assay for Lipoprotein lipase (LPL) using HepaRG (AID 2283515)
In short: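 HepaRG, 48 h exposure, 8-pt half-log dilutions from 100 uM, 0.5% DMSO vehicle, duplicates; qRT-PCR (Fluidigm array) of LPL mRNA vs housekeeping genes; bidirectional curve fit relative to DMSO baseline.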

Measured: AC50

O=C(O)COc1ccc(Cl)cc1Cl
not listed: [14] | [15]
inactive: all other assays above

COP(=O)(OC)OC=C(Cl)Cl
inactive: all assays above

O=C(NC(=O)c1c(F)cccc1F)Nc1ccc(OC(F)(F)C(F)OC(F)(F)F)c(Cl)c1 (configuration not stated)
inactive: all assays above

CC1(C)C(C=C(Cl)Cl)C1C(=O)OC(C#N)c1ccc(F)c(Oc2ccccc2)c1 (configuration not stated)
inactive: all assays above

C[C@H]1[C@H](c2ccc(Cl)cc2)SC(=O)N1C(=O)NC1CCCCC1
inactive: [2] | HGF (gene 3082) | [7] | [8] | [9] | [13]
active: [1] 73.5 µM | [3] 38.2 µM | [4] 40.1 µM | [5] 81.3 µM | [14] 75.4 µM | [6] 77.7 µM | [10] 36.5 µM | [15] 60.7 µM | [11] 60 µM | [12] 79.5 µM | MYC, MYC (gene 4609) 71.1 µM

N#Cc1c(Cl)c(Cl)c(Cl)c(C#N)c1Cl
active: [2] 17.3 µM | [14] 3.27 µM | [10] 50 µM | [15] 18 µM | [11] 90.9 µM | [12] 15.6 µM | MYC, MYC (gene 4609) 50 µM | [13] 21 µM
inactive: all other assays above

O=C(O)CCCOc1ccc(Cl)cc1Cl
inactive: all assays above

CC(C)(C)C(O)/C(=C\c1ccc(Cl)cc1Cl)n1cncn1 (configuration not stated)
active: [2] 93.3 µM | [3] 30.7 µM | [4] 91.2 µM | [5] 50 µM | [14] 56.9 µM | [6] 94.6 µM | [7] 50 µM | [8] 71.6 µM | [9] 72.7 µM | [10] 21.5 µM | [15] 12.4 µM
inactive: [1] | HGF (gene 3082) | [11] | [12] | MYC, MYC (gene 4609) | [13]

Cc1[nH]c(=O)n(C(C)(C)C)c(=O)c1Cl
active: [14] 50 µM
inactive: all other assays above

COc1nn(CSP(=S)(OC)OC)c(=O)s1
inactive: all assays above

CCc1ccc(C(=O)NN(C(=O)c2cc(C)cc(C)c2)C(C)(C)C)cc1
active: [2] 81.7 µM | [3] 50 µM
inactive: all other assays above

CC(C)N(C(=O)COc1nnc(C(F)(F)F)s1)c1ccc(F)cc1
active: [3] 50 µM
inactive: all other assays above

From PubChem BioAssay (EPA / NIEHS)
